Data reported in PubChem BioAssay AID1347146 (National Center for Advancing Translational Sciences (NCATS), 2019).
Records with an inconclusive call do not appear. A number with no mark means an inactive call. The source made the active and inactive calls. Calls follow the shape of the dose curve; as a rule, active = well fitted inhibition curve with a large enough effect; inconclusive = small, poorly fitted or top-dose-only effect; inactive = no such curve, though single readings can be large or run the other way.

What follows are compounds tested against Nicotinamide N-methyltransferase (Homo sapiens) (UniProt P40261) (assay: qHTS Assay for Inhibitors of N-terminal methyltransferase 1 (NTMT1): NNMT MTaseGlo counterscreen assay). Settings: NNMT enzyme, MTase-Glo luminescence counterscreen; series mostly up to 57.1 µM; activity change, negative = inhibition: at the top concentration.
Chain of Nicotinamide N-methyltransferase (Homo sapiens) (P40261 whole entry, looked up): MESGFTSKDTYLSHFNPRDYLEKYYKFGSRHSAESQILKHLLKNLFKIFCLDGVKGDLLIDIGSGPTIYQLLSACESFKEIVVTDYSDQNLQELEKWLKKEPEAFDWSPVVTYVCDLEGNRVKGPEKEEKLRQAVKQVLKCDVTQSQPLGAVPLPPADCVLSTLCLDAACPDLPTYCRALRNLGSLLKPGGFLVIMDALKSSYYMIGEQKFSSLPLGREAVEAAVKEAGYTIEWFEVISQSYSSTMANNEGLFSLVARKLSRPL
In short: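 Luminescent MTase-Glo read-out of SAH from nicotinamide methylation: 1 µM nicotinamide, 100 µM SAM, 125 nM NNMT, 30 min RT after ~15 min compound preincubation. Values normalized to no-enzyme/DMSO controls, Hill-fitted.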
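For activity change, negative = inhibition in this document: plate controls were DMSO without inhibitor for no effect and no-enzyme control for full effect.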
Potency is read from the fitted curve at half-maximal effect.

Compound	activity change, negative = inhibition	Potency
CC(CN1c2ccccc2Sc2ccccc21)N(C)C (stereo not drawn)	98.6%	–
COc1cc2c(NC3CCN(C(C)C)CC3)nc(N3CCCN(c4ccccc4)CC3)nc2cc1OCCCN1CCCC1	-4.98%	–
CC/C(=C(\c1ccccc1)c1ccc(OCCN(C)C)cc1)c1ccccc1	–	inactive
Brc1c(NC2=NCCN2)ccc2nccnc12	-12.4%	–
C=Cc1c(C)c2cc3[nH]c(cc4nc(cc5nc(cc1[nH]2)C(C)=C5CCC(=O)O)C(CCC(=O)O)=C4C)c(C)c3C=C	-14.1%	–
N=C(N)c1ccc(OCCCCCOc2ccc(C(=N)N)cc2)cc1 (tested in a mixture with another compound)	-16.6%	–
CCN(CC)CCNC(=O)c1c(C)[nH]c(/C=C2\C(=O)Nc3ccc(F)cc32)c1C	-14.6%	–
O=[N+]([O-])c1ccc(-c2nc(-c3ccc(F)cc3)c(-c3ccncc3)[nH]2)cc1	-15.3%	–
C[N+]1(C)CCC(OC(=O)C(c2ccccc2)c2ccccc2)CC1	-7.96%	–
CCCc1cc(C)[nH]c(=O)c1CNC(=O)c1cc(-c2ccc(N3CCN(C(C)C)CC3)nc2)cc2c1cnn2C(C)C	-18%	–
Cc1nnc(SCC2=C(C(=O)O)N3C(=O)[C@@H](NC(=O)Cn4cnnn4)[C@H]3SC2)s1	-9.85%	–
Oc1cc2c(cc1O)CN(C(=S)NCCc1ccc(Cl)cc1)CCC2	-13.5%	–
S=C(Nc1ccccc1)Nc1nccs1	-18.7%	–
NC[C@@H]1O[C@H](C23CC4CC(CC(C4)C2)C3)Cc2c1ccc(O)c2O	-13.5%	–
CC[N+](CC)(CC)CCOc1cccc(OCC[N+](CC)(CC)CC)c1OCC[N+](CC)(CC)CC	-11.5%	–
NCCc1ccc(O)c(O)c1	-6.57%	–
Cc1ccc(O)c(N=Nc2ccccc2)n1	–	14.1 µM (active)
CN(C)CCCN1c2ccccc2Sc2ccc(C(F)(F)F)cc21	-19.8%	–
